# Giardia FBPA inh = Giardia lamblia aldolase inhibition. A8B2U2. AID 2451. 290,000 tested, 0.71% active. Potency, µM (series often up to 59.6 µM), for the others: at the top dose activity, negative = inhibition, hits mostly inhibitors. purified Giardia FBPA; also: potency is read from the fitted curve at half-maximal effect; % is scaled to controls: 0 for no effect and ±100 for the full control effect; nearly all actives have a fitted effect of over 55% in size
#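 40 nM FBPA preincubated 10 min at RT with compound (up to 57.5 uM final), then substrate plus GAPDH/TPI/NAD/arsenate coupling and diaphorase/resazurin added. Fluorescence read after 20 min at RT, 525/598 nm.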
# Sm TGR inh = blocks Schistosoma mansoni thioredoxin glutathione reductase; Q962Y6; purified TGR, DTNB reduction, TNB absorbance 405 nm; Potency, µM (top dose mostly 114 µM), for inactives: at the top dose activity change, negative = inhibition, usual class: inhibitors; 360,000 tested, 3% active; also: potency is read from the fitted curve at half-maximal effect; % is scaled to controls: 0 for no effect and ±100 for the full control effect; nearly all actives have a fitted effect of over 60% in size
#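 First, TGR (20 nM dispensed) and NADPH were mixed with compound. Second, a 15 min room-temperature incubation followed. Third, further NADPH and then DTNB were added to start the reaction. Finally, TNB absorbance was monitored kinetically.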
# LmPK inh = LmPK (Leishmania mexicana) enzyme inhibition | Q27686 | purified LmPK, Kinase-Glo ATP luminescence, 1 h | Potency, µM (highest dose often 57.5 µM), inactives show at the top dose activity change, negative = inhibition, usual class: inhibitors | 290,000 tested, 0.37% active | AID 1721; also: potency is read from the fitted curve at half-maximal effect; % is scaled to controls: 0 for no effect and ±100 for the full control effect
# Target sequence (Q27686 whole entry, looked up): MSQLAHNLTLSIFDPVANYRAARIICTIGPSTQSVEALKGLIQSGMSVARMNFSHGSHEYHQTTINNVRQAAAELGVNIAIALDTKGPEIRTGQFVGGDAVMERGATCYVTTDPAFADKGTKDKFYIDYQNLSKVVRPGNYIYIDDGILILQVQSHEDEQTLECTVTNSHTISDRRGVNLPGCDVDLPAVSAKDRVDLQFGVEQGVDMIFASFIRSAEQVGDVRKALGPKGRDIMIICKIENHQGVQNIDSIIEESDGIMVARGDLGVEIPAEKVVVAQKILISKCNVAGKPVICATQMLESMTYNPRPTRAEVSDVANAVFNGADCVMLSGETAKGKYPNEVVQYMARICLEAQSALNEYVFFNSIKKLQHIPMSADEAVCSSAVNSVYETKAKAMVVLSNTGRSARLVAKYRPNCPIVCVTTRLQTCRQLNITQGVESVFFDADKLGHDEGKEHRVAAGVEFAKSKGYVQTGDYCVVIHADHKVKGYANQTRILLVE
#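 Screened at intermediate enzyme activity to detect both inhibitors and activators: LmPK at 0.1 nM, with a 0.5 nM enzyme column as activation reference. PEP 0.5 mM, ADP 0.1 mM; ATP detected by luminescence after 1 h.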
# TbPYK inhibitor = T. brucei pyruvate kinase inhibition | Q57TT1 | TbPYK enzyme, Kinase-Glo Plus ATP luminescence, 45 min | Potency, µM (titrated, usually from 76.8 µM), without a hit: top-dose activity, negative = inhibition, most hits filed as inhibitors | 410,000 tested, 0.12% active; also: potency is read from the fitted curve at half-maximal effect; % is scaled to controls: 0 for no effect and ±100 for the full control effect; nearly all actives have a fitted effect of over 50% in size
#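 ADP (130 uM final) triggers the TbPYK reaction after compound addition; incubation is 45 min at room temperature. Kinase-Glo Plus is then added and luminescence imaged. Normalized data are fitted to concentration-effect curves.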
# CHX counter = affects cycloheximide protein synthesis inhibition readout, counter-screen. cell reporter, cycloheximide protein synthesis inhibition counterscreen. max response, %. 300,000 tested, 12% active. AID 2314; in the data active = max response mostly above about 13%, no sharp cut-off; inactive = mostly below about 14%; also: read at 38.3 µM for the half of the compounds with a filed dose; 0% is about no effect
# Shiga inhibitor = inhibitors of Shiga toxin in Vero cells; inhibition, % at 38.7 µM; 290,000 tested, 9.2% active; Vero cells, Shiga toxin protein synthesis inhibition reporter; in the data active = inhibition mostly above about 28%, no sharp cut-off; inactive = mostly below about 43%; also: 0% is about no effect
# Active calls of the source: *; ? = inconclusive; . = no result shown; + = active, no number; ! = a repeat was not active; [ ] = another dose, or the depositor's remark. Many of the other results were omitted from the sample, so hits are more common in it than they were. Unless noted, calls follow the shape of the dose curve; as a rule, active = well fitted curve in the direction sought with a large enough effect; inconclusive = small, poorly fitted or top-dose-only effect, or another doubt; inactive = no such curve, though single readings can be large; an effect the other way counts as inactive or inconclusive.
SMILES,Giardia FBPA inh,Sm TGR inh,LmPK inh,TbPYK inhibitor,CHX counter,Shiga inhibitor
C(=C\c1ccccc1)/C=N/Nc1ccc2nncn2n1,-2%,0%,1%,2%,-1,-1
O=C(Nc1ccc(C(=O)N2CCC(O)(c3ccc(Cl)c(C(F)(F)F)c3)CC2)cc1)c1ccc(Br)o1,.,?,.,3%,.,.
Cc1ccc(-c2nc(-c3ccncc3)no2)cc1C,14%,8%,-10%,-2%,52*,133*
O=[N+]([O-])c1cccnc1Nc1ccc(Cl)cc1,.,.,.,5%,.,.
COC(=O)/C(=C/c1cccc([N+](=O)[O-])c1)NC(=O)c1ccc(OC)cc1,-1%,13%,3%,-2%,53*,76*
CCOC(=O)c1c(NC(=O)CCS(=O)(=O)c2ccccc2)sc2c1CCN(C(C)C)C2,-8%,-15%,5%,-12%,8,-3
CCOc1ccc(C2CC(=O)Nc3c2c(=O)nc(SCc2ccccc2C)n3C)cc1OC (stereo not drawn),.,-3%,.,4%,.,.
COCC(=O)Nc1nnc(-c2cccs2)s1,-1%,-17%,-10%,-13%,35,50
C=CCn1c(C)cc(C(=O)CSc2nnc(Cc3ccccc3)o2)c1C,-25%,0%,-4%,-1%,31*,53
Cc1cc(Cl)c2oc(C(=O)N3CCN(c4ccncc4)CC3)c(C)c2c1,.,.,.,0%,.,.
CCN(CC(=O)Nc1ccccc1C(F)(F)F)C(=O)C1CC(=O)N(Cc2ccccc2)C1 (stereo not drawn),.,-1%,.,-3%,.,.
Cc1ccc2c(c1)N(CC(=O)N1CCCCCC1)C(=O)C(C)O2 (stereo not drawn),8%,-6%,-6%,4%,0,-4
CCCOC1CCCN(C(=O)c2ccc(OC3CCN(C(=O)CCOC)CC3)cc2)C1 (stereo not drawn),.,-7%,-3%,-2%,16*,52
Cc1ccc(C(=O)NC2CCCC2)s1,.,?,-3%,3%,11*,53
O=C(Cc1c[nH]c2ccccc12)NCc1ccco1,-2%,-11%,-2%,-3%,2,-12
CCC(=O)Nc1ccc(NC(=O)c2ccccc2Cl)nc1,-1%,4%,-2%,5%,21*,26
O=[N+]([O-])c1ccc(Cl)cc1Sc1nc2ccccc2o1,0%,-12%,-1%,0%,0,17
CS(=O)(=O)N1CCC2(CCN(Cc3ccc(C#N)cc3)CC2)CC1,2%,.,.,-8%,.,.
Cc1nc2ccccn2c1C(=O)NNC(=O)Nc1cccc(C(F)(F)F)c1,-7%,0%,2%,-10%,0,5
COc1ccccc1/C=C/c1nc(S(=O)(=O)c2ccccc2)c(NCCN(C)C)o1,-4%,22µM*,-2%,1%,-3,3
CC1=C(n2nnc3ccccc32)C(c2ccccc2)C(C#N)=C(N)O1 (stereo not drawn),?,35µM*,4%,-15%,6,-4
CC(C)COc1ccc(C(=O)Nc2ccc(NC(=O)c3ccco3)c(Cl)c2)cc1,7%,6%,5%,0%,13,6
Cc1sc2nc3c4ccccc4c(NCc4ccco4)nn3c(=O)c2c1C,-11%,50µM*,-9%,-9%,73*,135*
Cc1ccc(NC2=NCC(=O)N2C2CCCC2)c(C)c1,?,22µM*,2%,1%,1,-4
O=C(N/N=C/c1cc(Cl)ccc1O)c1ccccc1Br,12%,4%,-2%,1%,40*,27*
SMILES,Giardia FBPA inh,Sm TGR inh,LmPK inh,TbPYK inhibitor,CHX counter,Shiga inhibitor
Cc1ccccc1N1C(=O)c2cc(S(N)(=O)=O)c(Cl)cc2N[C@H]1C,0%[21.7 µM],.,.,.,.,.
CC(Sc1cccc[n+]1[O-])C(=O)Nc1cccc([N+](=O)[O-])c1 (stereo not drawn),0%,5%,7%,-6%,16*,19
O=Nc1ccc(NOC(=O)c2ccccc2Br)cc1,-6%,-6%,?,-16%,85*,127*
Cc1ccc2cc(C=O)c(N3CCOCC3)nc2c1C,-2%,-16%,-1%,2%,-3,.
O=C(CSc1nc2ccccc2[nH]1)c1ccc(Cl)s1,-9%,-20%,3%,-21%,39*,86*
CC(=O)Nc1ccc(NC(=O)CCCn2nc(C)c3sc4ccccc4c3c2=O)cc1,.,-3%,.,4%,.,.
O=C(Nc1nc2c(s1)CCCC2)c1cccs1,-4%,33%,?,-11%,27*,-11
COc1ccccc1NC1=C(NC(C)=O)C(=O)c2ccccc2C1=O,11µM*,4µM*,-24%,?,7,27
O=C(O)c1ccc2nc(-c3cc4cc(F)ccc4oc3=O)[nH]c2c1,.,1%,.,-12%,.,.
O=C(O)C1C2C=CC(O2)C1C(=O)NCCC1=CCCCC1 (stereo not drawn),-3%,22µM*,-3%,2%,3,1
COC(=O)/C(=C\c1ccc([N+](=O)[O-])o1)NC(=O)c1ccccc1,-4%,?,-6%,6%,-4,-13
COc1ccc(-n2c(SCC(=O)Nc3ccc(C(=O)O)cc3)nnc2-c2ccccc2)cc1OC,13%,6%,-1%,2%,-1,2
COc1ccc(OCc2cc(C(=O)NC3CCc4ccccc43)no2)c(Cl)c1 (stereo not drawn),.,-11%,-7%,6%,0,-1
COc1ccc(Nc2oc(-c3ccc(OC)cc3)nc2C#N)cc1,-3%,6%,1%,2%,50*,105*
Cc1cccc(OCc2nc(-c3cccnc3)no2)c1,6%,-13%,-8%,-2%,15*,+
O=C(NCCc1csc(-c2ccccc2)n1)c1cccs1,4%,-18%,5%,-11%,13*,-15
c1cncc(Nc2nc(-c3cccs3)cs2)c1,-22%,0%,-5%,?,63*,103*
CCOC(=O)c1ccc(NC(=O)COC)cc1,7%,1%,-2%,1%,11*,35*
O=C(Cc1ccccc1)N/N=C/c1ccccc1F,2%,3%,-1%,.,-2,58*
O=C(NCC1CCCO1)c1c(O)c2c([nH]c1=O)CCCC2 (stereo not drawn),5%,0%,-2%,3%,13*,29
CN(C)c1ccc(C(=S)N2CCN(c3ccccc3)CC2)cc1,-1%,0%,2%,-3%,25*,47
CC(=O)Nc1c(Cl)cc(Cl)c2c1Cc1cc(Cl)ccc1-2,.,.,.,2%,.,.
Cc1nc(C)c(-c2ccc(SCC(=O)Nc3ccccc3)nn2)s1,.,-1%,-4%,-10%,3,-9
O=C(NCCCN1CCOCC1)c1cn(-c2ccccc2)nc1-c1cccs1,-9%,-22%,2%,-10%,0,-9
Cc1cc(C)cc(OCC(=O)N2N=C(C(F)(F)F)CC2(O)C(C)(C)C)c1 (stereo not drawn),-6%,50µM*,5%,-10%,6,10
COc1ccc(C2CC(c3cccs3)=NN2c2ccc(C=O)cc2)cc1 (stereo not drawn),-8%,4%,3%,0%,46*,55*
O=C(NC(=S)Nc1cnc2ccccc2c1)c1ccccc1,?,?,-12%,-24%,47*,63*
